Test results taken from article PMC7862700, “An all-to-all approach to the identification of sequence-specific readers for epigenetic DNA modifications on cytosine”.

Legend:
Test in all cases: DAPPL (digital affinity profiling via proximity ligation, sequencing); 10 mM Tris-HCl pH 7.5, 50 mM NaCl, 1 mM DTT, 4% glycerol, room temperature, 30 min; GST-TFs on glutathione beads, 16-mer random dsDNA library, 0.1% formaldehyde crosslink after washing; high values mean tight binding
Settings in all cases: protein: recombinant; tags: N-terminal GST; dsDNA, one strand shown
ERF = biological target: T1, ERF (Homo sapiens, UniProt P50548 1-548)
T1 sequence: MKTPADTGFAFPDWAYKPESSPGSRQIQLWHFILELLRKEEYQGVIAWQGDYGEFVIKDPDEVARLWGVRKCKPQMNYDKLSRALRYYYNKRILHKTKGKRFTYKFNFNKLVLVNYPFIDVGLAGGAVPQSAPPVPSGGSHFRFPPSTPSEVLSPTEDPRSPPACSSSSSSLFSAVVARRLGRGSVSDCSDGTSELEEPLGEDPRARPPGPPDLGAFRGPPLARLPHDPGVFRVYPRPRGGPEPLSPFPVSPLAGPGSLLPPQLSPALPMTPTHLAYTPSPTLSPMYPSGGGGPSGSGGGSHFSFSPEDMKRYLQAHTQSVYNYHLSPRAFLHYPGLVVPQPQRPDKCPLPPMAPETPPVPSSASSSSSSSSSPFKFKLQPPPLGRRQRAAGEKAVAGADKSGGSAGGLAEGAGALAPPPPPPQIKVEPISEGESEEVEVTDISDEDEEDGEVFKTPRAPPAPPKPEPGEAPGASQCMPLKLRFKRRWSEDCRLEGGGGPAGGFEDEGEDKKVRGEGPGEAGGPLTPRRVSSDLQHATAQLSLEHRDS
How it was run: (§1)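 GST fusions of human transcription factors were expressed in yeast and captured with glutathione beads. Once given DNA barcodes and pooled alongside a tag-only sample, they were incubated for 30 min at room temperature with 200 nmole of a random double-stranded 16-mer DNA library in Tris/NaCl/DTT/glycerol buffer, then washed, crosslinked (0.1% formaldehyde), proximity-ligated, PCR-amplified and sequenced on an Illumina NextSeq500. The binding signal of each hexamer is its read frequency for a factor divided by its frequency for the tag-only sample.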

ETV3L = biological target: T2, ETV3L (Homo sapiens, UniProt Q6ZN32 1-361)
T2 sequence: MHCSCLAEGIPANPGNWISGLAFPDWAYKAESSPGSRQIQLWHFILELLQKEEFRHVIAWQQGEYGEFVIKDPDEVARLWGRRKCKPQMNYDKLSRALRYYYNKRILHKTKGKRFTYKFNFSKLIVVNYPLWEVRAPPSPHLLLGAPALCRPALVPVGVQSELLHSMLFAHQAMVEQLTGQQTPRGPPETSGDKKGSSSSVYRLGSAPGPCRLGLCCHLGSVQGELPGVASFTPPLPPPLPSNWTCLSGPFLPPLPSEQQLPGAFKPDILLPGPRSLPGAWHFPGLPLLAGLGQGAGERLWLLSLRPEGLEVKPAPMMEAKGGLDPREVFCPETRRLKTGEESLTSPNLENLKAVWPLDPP
How it was run: as §1

ETS2 = biological target: T3, ETS2 (Homo sapiens, UniProt P15036 1-469)
T3 sequence: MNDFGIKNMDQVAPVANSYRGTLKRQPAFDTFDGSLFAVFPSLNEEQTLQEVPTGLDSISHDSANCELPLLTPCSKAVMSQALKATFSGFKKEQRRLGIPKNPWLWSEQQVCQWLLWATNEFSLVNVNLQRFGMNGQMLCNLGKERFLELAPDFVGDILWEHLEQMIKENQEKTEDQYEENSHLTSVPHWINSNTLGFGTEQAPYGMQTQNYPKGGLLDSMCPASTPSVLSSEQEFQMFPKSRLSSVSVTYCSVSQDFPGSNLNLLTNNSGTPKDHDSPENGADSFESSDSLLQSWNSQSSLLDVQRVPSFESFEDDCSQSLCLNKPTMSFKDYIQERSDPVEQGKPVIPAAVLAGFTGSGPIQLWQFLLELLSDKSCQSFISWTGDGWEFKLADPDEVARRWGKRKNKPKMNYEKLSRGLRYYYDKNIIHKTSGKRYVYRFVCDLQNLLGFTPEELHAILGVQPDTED
How it was run: as §1

ETV7 = biological target: T4, ETV7 (Homo sapiens, UniProt Q9Y603 1-341)
T4 sequence: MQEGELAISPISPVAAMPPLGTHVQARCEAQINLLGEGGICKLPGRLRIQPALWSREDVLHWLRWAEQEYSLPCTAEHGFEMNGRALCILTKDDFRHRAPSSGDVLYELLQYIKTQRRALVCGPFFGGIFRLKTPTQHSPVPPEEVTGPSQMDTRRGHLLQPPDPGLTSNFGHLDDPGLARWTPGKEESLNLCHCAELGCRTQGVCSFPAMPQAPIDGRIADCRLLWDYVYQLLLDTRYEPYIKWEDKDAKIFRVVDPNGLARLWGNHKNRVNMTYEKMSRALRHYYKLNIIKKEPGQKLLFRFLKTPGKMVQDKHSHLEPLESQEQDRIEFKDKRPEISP
How it was run: as §1

ELF5 = biological target: T5, ELF5 (Homo sapiens, UniProt Q9UKW6-2 1-255)
T5 sequence: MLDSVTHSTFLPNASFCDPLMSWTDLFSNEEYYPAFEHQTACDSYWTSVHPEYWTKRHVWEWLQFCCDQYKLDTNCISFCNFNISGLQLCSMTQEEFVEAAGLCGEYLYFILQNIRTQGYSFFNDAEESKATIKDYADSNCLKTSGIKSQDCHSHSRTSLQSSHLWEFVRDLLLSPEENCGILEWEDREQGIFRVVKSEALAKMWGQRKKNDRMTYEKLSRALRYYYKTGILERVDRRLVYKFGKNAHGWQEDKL
How it was run: as §1

ETV3 = biological target: T6, ETV3 (Homo sapiens, UniProt P41162-2 1-143)
T6 sequence: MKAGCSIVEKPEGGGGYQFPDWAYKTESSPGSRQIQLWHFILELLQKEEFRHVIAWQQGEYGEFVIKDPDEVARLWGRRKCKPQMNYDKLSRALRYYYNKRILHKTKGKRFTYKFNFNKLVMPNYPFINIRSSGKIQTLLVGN
How it was run: as §1

ETV6 = ETV6 (Homo sapiens, UniProt P41212 1-452)
How it was run: as §1

SPDEF = biological target: T7, SPDEF (Homo sapiens, UniProt O95238 1-335)
T7 sequence: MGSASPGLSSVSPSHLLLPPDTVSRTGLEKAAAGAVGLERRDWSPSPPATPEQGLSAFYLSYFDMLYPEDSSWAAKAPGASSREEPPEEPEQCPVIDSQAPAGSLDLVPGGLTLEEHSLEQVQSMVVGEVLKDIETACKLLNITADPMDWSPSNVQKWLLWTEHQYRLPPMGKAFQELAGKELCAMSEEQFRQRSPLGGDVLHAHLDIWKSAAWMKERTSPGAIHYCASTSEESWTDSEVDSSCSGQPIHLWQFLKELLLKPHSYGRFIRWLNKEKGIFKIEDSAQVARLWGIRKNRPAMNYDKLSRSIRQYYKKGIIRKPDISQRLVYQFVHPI
How it was run: as §1

Chain of ETV6 (P41212 whole entry): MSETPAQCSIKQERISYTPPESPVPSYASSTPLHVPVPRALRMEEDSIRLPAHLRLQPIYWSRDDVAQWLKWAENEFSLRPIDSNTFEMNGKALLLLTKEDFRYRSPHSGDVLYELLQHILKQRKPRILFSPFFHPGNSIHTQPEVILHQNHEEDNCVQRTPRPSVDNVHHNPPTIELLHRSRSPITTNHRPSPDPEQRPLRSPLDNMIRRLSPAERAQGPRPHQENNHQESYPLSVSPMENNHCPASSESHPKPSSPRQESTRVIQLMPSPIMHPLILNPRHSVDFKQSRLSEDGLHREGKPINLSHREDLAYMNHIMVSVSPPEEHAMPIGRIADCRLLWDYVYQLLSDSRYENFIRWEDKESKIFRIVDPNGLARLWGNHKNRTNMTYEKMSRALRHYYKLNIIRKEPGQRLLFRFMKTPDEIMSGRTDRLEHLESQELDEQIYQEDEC

Sequence	binding signal (ERF)	binding signal (ETV3L)	binding signal (ETS2)	binding signal (ETV7)	binding signal (ELF5)	binding signal (ETV3)	binding signal (ETV6)	binding signal (SPDEF)
ACTCGC	1.17 fold enrichment (6-mer frequency, TF over GST control)	1.08 fold enrichment (6-mer frequency, TF over GST control)	1.14 fold enrichment (6-mer frequency, TF over GST control)	1.09 fold enrichment (6-mer frequency, TF over GST control)	1.08 fold enrichment (6-mer frequency, TF over GST control)	1.08 fold enrichment (6-mer frequency, TF over GST control)	1.25 fold enrichment (6-mer frequency, TF over GST control)	–
AAGCAA	1.01 fold enrichment (6-mer frequency, TF over GST control)	1.01 fold enrichment (6-mer frequency, TF over GST control)	1.11 fold enrichment (6-mer frequency, TF over GST control)	1.05 fold enrichment (6-mer frequency, TF over GST control)	1.03 fold enrichment (6-mer frequency, TF over GST control)	1.12 fold enrichment (6-mer frequency, TF over GST control)	1.02 fold enrichment (6-mer frequency, TF over GST control)	–
GACTTT	1.09 fold enrichment (6-mer frequency, TF over GST control)	1.13 fold enrichment (6-mer frequency, TF over GST control)	1.17 fold enrichment (6-mer frequency, TF over GST control)	1.2 fold enrichment (6-mer frequency, TF over GST control)	1.13 fold enrichment (6-mer frequency, TF over GST control)	1.14 fold enrichment (6-mer frequency, TF over GST control)	1.14 fold enrichment (6-mer frequency, TF over GST control)	–
GCTCGA	1.24 fold enrichment (6-mer frequency, TF over GST control)	1.26 fold enrichment (6-mer frequency, TF over GST control)	1.19 fold enrichment (6-mer frequency, TF over GST control)	1.11 fold enrichment (6-mer frequency, TF over GST control)	1.1 fold enrichment (6-mer frequency, TF over GST control)	1.14 fold enrichment (6-mer frequency, TF over GST control)	1.25 fold enrichment (6-mer frequency, TF over GST control)	–
CTGGCC	1.19 fold enrichment (6-mer frequency, TF over GST control)	1.11 fold enrichment (6-mer frequency, TF over GST control)	1.17 fold enrichment (6-mer frequency, TF over GST control)	1.03 fold enrichment (6-mer frequency, TF over GST control)	1.01 fold enrichment (6-mer frequency, TF over GST control)	1.06 fold enrichment (6-mer frequency, TF over GST control)	1.23 fold enrichment (6-mer frequency, TF over GST control)	–
GATAAT	1.11 fold enrichment (6-mer frequency, TF over GST control)	1.12 fold enrichment (6-mer frequency, TF over GST control)	1.18 fold enrichment (6-mer frequency, TF over GST control)	1.12 fold enrichment (6-mer frequency, TF over GST control)	1.08 fold enrichment (6-mer frequency, TF over GST control)	1.15 fold enrichment (6-mer frequency, TF over GST control)	1.05 fold enrichment (6-mer frequency, TF over GST control)	–
TAGCGA	1.19 fold enrichment (6-mer frequency, TF over GST control)	1.02 fold enrichment (6-mer frequency, TF over GST control)	1.01 fold enrichment (6-mer frequency, TF over GST control)	–	–	–	1 fold enrichment (6-mer frequency, TF over GST control)	1.02 fold enrichment (6-mer frequency, TF over GST control)
ATAAAG	1.02 fold enrichment (6-mer frequency, TF over GST control)	1.01 fold enrichment (6-mer frequency, TF over GST control)	1 fold enrichment (6-mer frequency, TF over GST control)	1.09 fold enrichment (6-mer frequency, TF over GST control)	1.03 fold enrichment (6-mer frequency, TF over GST control)	1.05 fold enrichment (6-mer frequency, TF over GST control)	1.03 fold enrichment (6-mer frequency, TF over GST control)	–
AACAGC	1.15 fold enrichment (6-mer frequency, TF over GST control)	1.05 fold enrichment (6-mer frequency, TF over GST control)	1.08 fold enrichment (6-mer frequency, TF over GST control)	1.21 fold enrichment (6-mer frequency, TF over GST control)	1.09 fold enrichment (6-mer frequency, TF over GST control)	1.13 fold enrichment (6-mer frequency, TF over GST control)	1.1 fold enrichment (6-mer frequency, TF over GST control)	–
AAAGCT	1.02 fold enrichment (6-mer frequency, TF over GST control)	1.01 fold enrichment (6-mer frequency, TF over GST control)	1.03 fold enrichment (6-mer frequency, TF over GST control)	1.03 fold enrichment (6-mer frequency, TF over GST control)	1.01 fold enrichment (6-mer frequency, TF over GST control)	1.04 fold enrichment (6-mer frequency, TF over GST control)	1.09 fold enrichment (6-mer frequency, TF over GST control)	–
AAGCTG	1.18 fold enrichment (6-mer frequency, TF over GST control)	1.05 fold enrichment (6-mer frequency, TF over GST control)	1.13 fold enrichment (6-mer frequency, TF over GST control)	1.18 fold enrichment (6-mer frequency, TF over GST control)	1.11 fold enrichment (6-mer frequency, TF over GST control)	1.24 fold enrichment (6-mer frequency, TF over GST control)	1.08 fold enrichment (6-mer frequency, TF over GST control)	–
TCTAGG	1.03 fold enrichment (6-mer frequency, TF over GST control)	1.08 fold enrichment (6-mer frequency, TF over GST control)	1.02 fold enrichment (6-mer frequency, TF over GST control)	1.16 fold enrichment (6-mer frequency, TF over GST control)	1.07 fold enrichment (6-mer frequency, TF over GST control)	1.12 fold enrichment (6-mer frequency, TF over GST control)	1.02 fold enrichment (6-mer frequency, TF over GST control)	–
TTTCGC	1.1 fold enrichment (6-mer frequency, TF over GST control)	1.25 fold enrichment (6-mer frequency, TF over GST control)	1.14 fold enrichment (6-mer frequency, TF over GST control)	1.16 fold enrichment (6-mer frequency, TF over GST control)	1.08 fold enrichment (6-mer frequency, TF over GST control)	1.13 fold enrichment (6-mer frequency, TF over GST control)	1.11 fold enrichment (6-mer frequency, TF over GST control)	–
GCGTTT	1.1 fold enrichment (6-mer frequency, TF over GST control)	1.11 fold enrichment (6-mer frequency, TF over GST control)	1.09 fold enrichment (6-mer frequency, TF over GST control)	1.12 fold enrichment (6-mer frequency, TF over GST control)	1.12 fold enrichment (6-mer frequency, TF over GST control)	1.19 fold enrichment (6-mer frequency, TF over GST control)	1.04 fold enrichment (6-mer frequency, TF over GST control)	–
